PubChem BioAssay
Activity calls are given as the source filed them.

Tests used:
[1] = system: PRMT1 (protein arginine N-methyltransferase 1); test: PRMT1 binders on small-molecule microarrays, primary screen, biochemical, small-molecule microarray, 635 nm fluorescence (AID 1088); settings: small-molecule microarray binding, higher = more signal;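 further: binding of Prmt1 protein to compounds spotted on small-molecule microarray slides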
[2] = yeast growth modulation, basal conditions, primary screen, YJM789 clinical isolate, OD600, 24 h (AID 1089);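 further: growth of clinical yeast isolate S. cerevisiae YJM 789 seeded 1000 cells per well; test concentration not given here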; settings: S. cerevisiae YJM789 growth, higher = more signal, called active from +8 up or from −8 down
[3] = fission yeast growth modulation, primary screen, strain 972, OD600, 24 h, no modulator (AID 1090);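 further: basal condition with compound alone and no growth modifier present; test concentration not given here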; settings: S. pombe 972 growth, higher = more signal, called active from +8 up or from −8 down
[4] = S. cerevisiae growth modulation with rapamycin, primary screen, strain BY4716, OD600, 96 h (AID 1091); settings: higher = more signal, called active from +8 up or from −8 down; further: test concentration not given here
[5] = target: Torsin-1A-interacting protein 2 (Homo sapiens) (UniProt Q8NFQ8); test: LULL1 binders on small-molecule microarray, primary screen, cell lysate, human LULL1 lysate, 635/667 nm fluorescence (AID 1092); settings: hLULL1 lysate binding, 635 nm fluorescence, higher = more signal;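 further: probe is lysate of COS7 cells overexpressing human LULL1; score merges per-feature 667 nm fluorescence with signal-to-noise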
Torsin-1A-interacting protein 2 (Homo sapiens), sequence (Q8NFQ8 whole entry, looked up): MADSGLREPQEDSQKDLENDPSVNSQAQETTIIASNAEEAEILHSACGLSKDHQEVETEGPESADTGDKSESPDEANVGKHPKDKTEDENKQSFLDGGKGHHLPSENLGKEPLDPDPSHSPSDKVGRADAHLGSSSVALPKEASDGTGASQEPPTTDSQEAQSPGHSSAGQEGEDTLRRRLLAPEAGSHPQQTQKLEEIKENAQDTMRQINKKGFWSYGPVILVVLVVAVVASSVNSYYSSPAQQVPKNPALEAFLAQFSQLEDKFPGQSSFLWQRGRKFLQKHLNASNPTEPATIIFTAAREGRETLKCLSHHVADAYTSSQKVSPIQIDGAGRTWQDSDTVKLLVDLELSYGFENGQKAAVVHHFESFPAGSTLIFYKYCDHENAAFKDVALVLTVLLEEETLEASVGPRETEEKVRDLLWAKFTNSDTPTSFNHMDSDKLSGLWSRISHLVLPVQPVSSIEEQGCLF

[6] = E. coli growth modulation, two-sided OD650, primary screen, E. coli filamentation project, strain DRC41, 24 h (AID 1093); settings: OD650, 24 h, higher = more signal, called active from +8 up or from −8 down;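 further: MC1000 strain lacking acrAB efflux and sulA so SOS filamentation is blocked; test concentration not given here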
[7] = small-molecule microarray binders of probe aLefty2, primary screen, biochemical, biotinylated probe, 635/667 nm fluorescence (AID 1094); settings: higher = more signal;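 further: score merges spot fluorescence near 667 nm with spot signal-to-noise ratio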
[8] = system: Noggin (protein binding on small-molecule microarray); test: Noggin binders on small-molecule microarray, primary screen, biochemical, 635/667 nm fluorescence (AID 1095); settings: 635 nm fluorescence, higher = more signal;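 further: score merges 667 nm feature fluorescence with signal to noise over triplicate slides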
[9] = target: Neurogenic locus notch homolog protein 3 (Homo sapiens) (UniProt Q9UM47); test: NOTCH3 binders on small-molecule microarray, primary screen, biochemical, 635/667 nm fluorescence (AID 1096); settings: NOTCH3 binding, 635 nm fluorescence, higher = more signal
Neurogenic locus notch homolog protein 3 (Homo sapiens), sequence (Q9UM47 whole entry, looked up): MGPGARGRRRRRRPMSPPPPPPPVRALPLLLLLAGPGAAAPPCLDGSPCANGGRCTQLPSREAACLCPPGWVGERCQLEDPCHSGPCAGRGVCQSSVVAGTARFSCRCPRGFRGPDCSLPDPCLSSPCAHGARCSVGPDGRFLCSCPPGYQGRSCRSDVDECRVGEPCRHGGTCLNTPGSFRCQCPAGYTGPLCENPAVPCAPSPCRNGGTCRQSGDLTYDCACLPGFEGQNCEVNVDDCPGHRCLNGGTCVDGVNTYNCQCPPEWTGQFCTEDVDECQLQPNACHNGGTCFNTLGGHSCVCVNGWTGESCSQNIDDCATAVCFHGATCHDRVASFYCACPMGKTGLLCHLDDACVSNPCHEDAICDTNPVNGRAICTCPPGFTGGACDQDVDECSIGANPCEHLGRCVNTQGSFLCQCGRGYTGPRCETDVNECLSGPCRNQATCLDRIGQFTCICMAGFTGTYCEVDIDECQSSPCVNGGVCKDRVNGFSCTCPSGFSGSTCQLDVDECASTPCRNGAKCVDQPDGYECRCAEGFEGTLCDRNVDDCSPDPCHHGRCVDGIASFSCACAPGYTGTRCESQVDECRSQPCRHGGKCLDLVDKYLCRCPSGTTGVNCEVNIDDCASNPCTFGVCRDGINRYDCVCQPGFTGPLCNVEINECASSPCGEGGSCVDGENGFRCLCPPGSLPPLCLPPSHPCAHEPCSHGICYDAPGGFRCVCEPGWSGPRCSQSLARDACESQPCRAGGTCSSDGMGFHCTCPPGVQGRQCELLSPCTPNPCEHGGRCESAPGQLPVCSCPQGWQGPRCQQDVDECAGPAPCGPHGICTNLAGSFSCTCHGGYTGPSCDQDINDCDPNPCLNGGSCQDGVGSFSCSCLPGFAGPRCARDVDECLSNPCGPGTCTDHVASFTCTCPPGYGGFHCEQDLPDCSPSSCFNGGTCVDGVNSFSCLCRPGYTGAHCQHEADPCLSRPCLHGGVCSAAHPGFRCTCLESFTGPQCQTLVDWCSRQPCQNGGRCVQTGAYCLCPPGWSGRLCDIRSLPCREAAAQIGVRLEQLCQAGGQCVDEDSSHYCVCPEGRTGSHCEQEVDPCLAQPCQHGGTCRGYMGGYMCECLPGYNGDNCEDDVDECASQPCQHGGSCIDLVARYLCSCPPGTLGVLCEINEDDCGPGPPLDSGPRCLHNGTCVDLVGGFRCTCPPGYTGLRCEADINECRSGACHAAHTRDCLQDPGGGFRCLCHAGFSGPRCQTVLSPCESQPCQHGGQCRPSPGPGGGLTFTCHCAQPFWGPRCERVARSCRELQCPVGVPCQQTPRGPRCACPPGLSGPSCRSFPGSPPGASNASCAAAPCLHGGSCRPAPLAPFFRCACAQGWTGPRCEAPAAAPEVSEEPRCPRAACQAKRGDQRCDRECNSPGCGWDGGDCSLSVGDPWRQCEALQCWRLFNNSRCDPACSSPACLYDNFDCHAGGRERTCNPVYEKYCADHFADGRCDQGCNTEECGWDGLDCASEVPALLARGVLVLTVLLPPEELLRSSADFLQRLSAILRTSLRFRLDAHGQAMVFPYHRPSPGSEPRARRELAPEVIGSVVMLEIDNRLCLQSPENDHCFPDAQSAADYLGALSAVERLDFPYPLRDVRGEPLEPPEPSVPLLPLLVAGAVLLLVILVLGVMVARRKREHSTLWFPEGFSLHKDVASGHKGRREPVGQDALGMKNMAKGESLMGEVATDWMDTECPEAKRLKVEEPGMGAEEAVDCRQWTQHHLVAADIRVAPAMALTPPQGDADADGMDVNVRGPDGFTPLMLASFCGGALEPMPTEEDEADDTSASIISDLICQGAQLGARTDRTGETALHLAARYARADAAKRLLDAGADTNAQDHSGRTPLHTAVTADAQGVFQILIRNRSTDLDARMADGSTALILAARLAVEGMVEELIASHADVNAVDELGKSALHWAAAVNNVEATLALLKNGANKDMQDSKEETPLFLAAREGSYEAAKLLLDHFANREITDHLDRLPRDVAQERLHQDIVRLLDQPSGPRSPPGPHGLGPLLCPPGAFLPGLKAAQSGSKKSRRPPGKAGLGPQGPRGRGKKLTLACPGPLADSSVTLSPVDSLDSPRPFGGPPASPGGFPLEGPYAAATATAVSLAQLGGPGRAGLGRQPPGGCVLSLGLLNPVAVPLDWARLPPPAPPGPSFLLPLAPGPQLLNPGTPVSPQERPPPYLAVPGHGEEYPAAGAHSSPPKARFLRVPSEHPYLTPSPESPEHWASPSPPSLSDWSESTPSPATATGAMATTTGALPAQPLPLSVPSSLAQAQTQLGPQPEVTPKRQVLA

[10] = small-molecule microarray binders of probe aEGFR, primary screen, biochemical, biotinylated probe, 635/667 nm fluorescence (AID 1097); settings: higher = more signal;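 further: probe is a biotinylated anti-EGFR antibody binding compounds printed on slides; score combines fluorescence near 667 nm and signal to noise of each spot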
[11] = system: Plasmodium falciparum Sir2 (PF13_0152, Sir2A); test: pfSir2 binders on small-molecule microarrays, primary screen, biochemical, small-molecule microarray, 635 nm fluorescence (AID 1098); settings: small-molecule microarray binding, fluorescence 635 nm; higher = more signal;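 further: score merges spot fluorescence intensity with its signal-to-noise ratio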
[12] = small-molecule microarray binders of probe aDKK1, primary screen, biochemical, biotinylated probe, 635/667 nm fluorescence (AID 1099); settings: higher = more signal;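 further: score merges 667nm spot fluorescence with signal to noise across triplicate slides; reference of the scale not given here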
[13] = small-molecule microarray binders of probe aCHRDL2, primary screen, biochemical, biotinylated probe, 635/667 nm fluorescence (AID 1100); settings: higher = more signal
[14] = splicing luciferase reporter signal modulators, primary screen, spliceosome inhibition project, cell-based, HEK293, splice +/- reporter (AID 1101); settings: luminescence, 24 h, higher = more signal, called active from +8 up or from −8 down;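 further: HEK293 cells carrying a splicing-competent luciferase reporter gene; test concentration not given here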
[15] = target: Fibroblast growth factor 10 (Homo sapiens) (UniProt O15520); test: FGF10 binders on small-molecule microarrays, primary screen, biochemical, small-molecule microarray, 635 nm fluorescence (AID 1102); settings: FGF10 binding, fluorescence 635 nm, higher = more signal
Fibroblast growth factor 10 (Homo sapiens), sequence (O15520 whole entry, looked up): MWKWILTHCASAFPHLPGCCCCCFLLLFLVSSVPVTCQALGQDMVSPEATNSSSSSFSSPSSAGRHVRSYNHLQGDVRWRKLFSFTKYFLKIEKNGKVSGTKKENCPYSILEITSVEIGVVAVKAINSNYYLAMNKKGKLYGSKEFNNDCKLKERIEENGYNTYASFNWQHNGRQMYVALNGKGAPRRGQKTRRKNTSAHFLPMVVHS

[16] = system: glycogen synthase kinase-3 (GSK3A per assay name; protocol says GSK3B); test: GSK3 binders on small-molecule microarrays, primary screen, biochemical, small-molecule microarray, 635 nm fluorescence, GSK3A (AID 1103); settings: small-molecule microarray binding, fluorescence 635 nm; higher = more signal; further: the record names both GSK3A and GSK3B
[17] = target: Epidermal growth factor receptor (Homo sapiens) (UniProt P00533); test: EGFR binders on small-molecule microarrays, primary screen, biochemical, small-molecule microarray, 635 nm fluorescence (AID 1104); settings: EGFR binding, higher = more signal;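 further: score merges 667 nm emission intensity with spot signal to noise over triplicate slides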
Epidermal growth factor receptor (Homo sapiens), sequence (P00533 whole entry, looked up): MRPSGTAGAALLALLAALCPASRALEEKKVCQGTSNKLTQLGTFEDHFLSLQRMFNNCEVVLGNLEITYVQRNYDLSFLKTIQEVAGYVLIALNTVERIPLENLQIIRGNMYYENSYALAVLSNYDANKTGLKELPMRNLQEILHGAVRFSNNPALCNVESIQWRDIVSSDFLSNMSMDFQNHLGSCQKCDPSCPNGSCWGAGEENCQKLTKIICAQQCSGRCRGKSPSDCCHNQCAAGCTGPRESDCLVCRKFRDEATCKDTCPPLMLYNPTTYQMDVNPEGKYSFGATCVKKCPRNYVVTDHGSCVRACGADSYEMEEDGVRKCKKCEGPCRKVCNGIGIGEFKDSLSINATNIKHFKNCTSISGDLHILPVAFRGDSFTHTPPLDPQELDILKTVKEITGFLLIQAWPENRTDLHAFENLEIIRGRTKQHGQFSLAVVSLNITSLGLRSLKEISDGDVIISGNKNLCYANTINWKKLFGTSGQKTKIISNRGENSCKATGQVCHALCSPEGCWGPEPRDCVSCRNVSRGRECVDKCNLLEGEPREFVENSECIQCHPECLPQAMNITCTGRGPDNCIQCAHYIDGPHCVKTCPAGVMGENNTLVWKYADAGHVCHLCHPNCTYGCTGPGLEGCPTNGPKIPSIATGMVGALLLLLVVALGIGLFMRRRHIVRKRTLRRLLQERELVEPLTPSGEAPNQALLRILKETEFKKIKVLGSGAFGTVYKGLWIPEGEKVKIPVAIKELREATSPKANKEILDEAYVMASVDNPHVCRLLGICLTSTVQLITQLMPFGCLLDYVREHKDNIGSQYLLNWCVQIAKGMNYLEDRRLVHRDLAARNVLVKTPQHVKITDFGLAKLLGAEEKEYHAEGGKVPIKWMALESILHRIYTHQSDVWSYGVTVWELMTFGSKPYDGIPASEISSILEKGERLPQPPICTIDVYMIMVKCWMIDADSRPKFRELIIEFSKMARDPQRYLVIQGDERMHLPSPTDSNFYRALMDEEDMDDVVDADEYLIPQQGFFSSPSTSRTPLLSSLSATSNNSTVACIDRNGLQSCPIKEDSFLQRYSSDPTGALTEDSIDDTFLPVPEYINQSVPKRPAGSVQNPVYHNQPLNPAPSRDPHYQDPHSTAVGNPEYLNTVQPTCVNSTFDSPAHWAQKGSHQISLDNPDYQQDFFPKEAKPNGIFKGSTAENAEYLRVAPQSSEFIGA

[18] = target: Follistatin-related protein 3 (Homo sapiens) (UniProt O95633); test: FSTL3 binders on small-molecule microarrays, primary screen, biochemical, small-molecule microarray, 635 nm fluorescence (AID 1105); settings: FSTL3 binding, higher = more signal;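 further: score merges emission near 667 nm and signal to noise per printed spot across three slides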
Follistatin-related protein 3 (Homo sapiens), sequence (O95633 whole entry, looked up): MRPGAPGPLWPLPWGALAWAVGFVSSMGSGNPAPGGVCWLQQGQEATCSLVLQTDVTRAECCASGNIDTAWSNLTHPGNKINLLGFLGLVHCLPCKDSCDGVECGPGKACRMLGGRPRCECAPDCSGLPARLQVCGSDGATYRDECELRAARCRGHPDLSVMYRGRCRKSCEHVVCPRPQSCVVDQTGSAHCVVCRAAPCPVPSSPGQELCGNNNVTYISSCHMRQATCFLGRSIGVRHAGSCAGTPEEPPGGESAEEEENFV

[19] = target: Dickkopf-related protein 1 (Homo sapiens) (UniProt O94907); test: DKK1 binders on small-molecule microarrays, primary screen, biochemical, small-molecule microarray, 635 nm fluorescence scan (AID 1106); settings: DKK1 binding, higher = more signal;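 further: score merges emission near 667 nm with signal to noise over three replicate slides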
Dickkopf-related protein 1 (Homo sapiens), sequence (O94907 whole entry, looked up): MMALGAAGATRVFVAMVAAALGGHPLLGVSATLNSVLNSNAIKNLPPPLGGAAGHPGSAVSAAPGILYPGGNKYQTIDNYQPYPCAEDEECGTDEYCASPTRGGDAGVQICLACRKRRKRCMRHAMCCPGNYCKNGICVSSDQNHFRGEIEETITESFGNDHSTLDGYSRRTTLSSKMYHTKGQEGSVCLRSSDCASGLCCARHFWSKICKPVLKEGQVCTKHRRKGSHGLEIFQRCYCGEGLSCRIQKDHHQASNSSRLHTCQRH

[20] = system: Inhibin beta A chain (activin A); test: INHBA (activin A) binders on microarrays, primary screen, biochemical, small-molecule microarray, 635 nm fluorescence scan (AID 1107); settings: small-molecule microarray binding, higher = more signal;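 further: mouse activin A protein probed at 4.33 µg/mL on printed slides; score merges bound-protein fluorescence near 667 nm with spot signal-to-noise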

SMILES	composite z-score [1]	z-score [2]	z-score [3]	z-score [4]	composite z-score [5]	z-score [6]	composite z-score [7]	composite z-score [8]	composite z-score [9]	composite z-score [10]	composite z-score [11]	composite z-score [12]	composite z-score [13]	z-score [14]	composite z-score [15]	composite z-score [16]	composite z-score [17]	composite z-score [18]	composite z-score [19]	composite z-score [20]
CC(C)C(CO)N1C(=O)[C@@H]2C3C(=O)OCCC/C=C\[C@H]3OC23C=CCN(c2ccc4ccccc4c2)C(=O)[C@@H]13 (stereo not given in full)	-0.403	-0.25 (inactive)	-1.45 (inactive)	-0.0641 (inactive)	1.34	-0.395 (inactive)	-0.0928	-0.469	0.121	-0.203	0.552	-0.167	0.375	-0.298 (inactive)	0.0329	-1.01	-1.2	-0.602	-0.4	0.791
CCCCC(O)C1C=CC2C(=O)N(C)C(=O)C2N1N(c1ccccc1)c1ccccc1 (stereo not given)	1.56	-0.0289 (inactive)	0.483 (inactive)	0.251 (inactive)	3.1	-1.8 (inactive)	-0.0441	-0.0371	1.1	0.111	1.5	0.866	1.31	1.44 (inactive)	0.42	1.02	0.0978	0.424	-0.73	1.18
O=c1cccc(-c2ccc([N+](=O)[O-])cc2)o1	1.03	-0.778 (inactive)	1.25 (inactive)	-0.495 (inactive)	0.706	0.188 (inactive)	-0.139	1.17	0.375	-0.0644	-0.632	-0.0855	-0.512	-1.49 (inactive)	0.274	0.959	0.574	0.534	0.0662	1.22
COc1ccc([Si](C)(C)[C@@H]2[C@@H](CCO)O[C@]3(C(=O)N(Cc4ccccc4)c4ccc(NC(=O)[C@H](C)O)cc43)[C@H]2C)cc1	1.54	2.85 (inactive)	0.386 (inactive)	7.41 (inactive)	2	0.655 (inactive)	-0.0766	1.25	1.05	-0.067	0.728	-0.106	-0.147	-1.75 (inactive)	0.867	1.29	0.778	1.14	0.43	-0.159
N#Cc1ccc(NN2C(C(O)c3ccc(Br)cc3)C=CC3C(=O)N(c4ccccc4)C(=O)C32)cc1 (stereo not given)	0.751	-1.16 (inactive)	-0.605 (inactive)	0.297 (inactive)	2.99	-1 (inactive)	0.145	-0.146	1.01	0.233	1.17	0.96	0.905	-0.699 (inactive)	0.65	0.648	0.297	0.743	0.316	-0.374
C=C[C@@H](CO)N(Cc1ccc(OC)cc1)S(=O)(=O)c1ccc(Br)cc1	-0.043	-3.19 (inactive)	-6.8 (inactive)	-1.92 (inactive)	0.268	2.31 (inactive)	0.0711	-0.193	-0.731	-0.0967	-0.36	0.188	0.681	-1.21 (inactive)	0.0174	0.239	-0.142	-0.0506	-0.0478	0.0176
